In PubChem BioAssay AID1628 (Sanford-Burnham Center for Chemical Genomics, 2009):
Out of some 190,000 compounds screened, about 930 (0.49%) were called active.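 How the source made its calls: active means z-score of insulin promoter reporter brightness in nuclei below -3 at 5 µM, with at least 500 cells counted; inconclusive means wells with under 500 cells, flagged as toxic or sparse; inactive means the rest.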 The list shows a part of the results. Potency and affinity values are given separately.

Experiment: insulin promoter down-regulators in MIN6 cells, imaging, high-content screening, mouse beta cells (AID 1628)
Settings: MIN6 insulin promoter GFP reporter, at 5 µM, stronger effect = lower value
In the case of `O=C(CSc1nc2[nH]ncc2c(=O)n1-c1ccccc1)NCCc1ccccc1`, the z-score is reported as 2.5 (inactive).
With `O=C(Nc1nc(-c2cccs2)cs1)c1ccc(Cl)s1` the z-score was -3.6 (active).
With `COc1ccc2c(c1)sc1nc(-c3ccccc3)cn12` the z-score was -7.22 (active).
With `Cc1cc(C)n(C(=O)CCC2COc3ccccc3O2)n1` (stereo not given) the z-score was 3.53 (inactive).
In the case of `O=C(Nc1ccccc1)C(O)C(O)C(=O)Nc1ccccc1` (stereo not given), the z-score is reported as -0.63 (inactive).
For `C1=C(N2CCOCC2)/C(=C/c2nc3ccccc3[nH]2)CC1`, the z-score was 3.43 (inactive).
With `CN1CC=C2C(C#N)=C(N)C(C#N)(C#N)C(Cc3ccccc3)C2C1` (stereo not given) the z-score was 3.5 (inactive).
For `O=C1CC(=O)C(n2cncn2)C(c2ccc(Cl)cc2)C1` (stereo not given), the z-score was -5.08 (active).
In the case of `COc1ccc(C(=O)/C=C/c2ccccc2)c(O)c1`, the z-score is reported as -0.73 (inactive).
In the case of `Cc1nc2ncnn2c(N2CCCC(C(=O)Nc3ccc4c(c3)CCC4)C2)c1C` (stereo not given), the z-score is reported as -5.29 (active).
In the case of `CN(C)c1ccc(/C=N/NC(=O)CN(c2ccccc2Cl)S(C)(=O)=O)cc1Br`, the z-score is reported as 3.57 (inactive).
With `Cc1cnc(NC(=O)CN2CCN(c3ccccn3)CC2)s1` the z-score was 3.14 (inactive).
For `Cc1ccc(C(OCC(O)CNC(C)c2ccccc2)c2ccccc2)cc1` (stereo not given), the z-score was -3.13 (active).
For `CCCCn1c(=N)n(CCOc2ccc(C)cc2)c2ccccc21`, the z-score was -3.46 (active).
With `Cc1ccccc1C(=O)NCCCc1ccccc1` the z-score was -5.2 (active).
For `CC(C)Sc1nc(SCC(=O)NCc2ccco2)c2c3c(sc2n1)COC(C)(C)C3`, the z-score was -3.28 (active).
With `Cc1ccccc1NC(=S)N(CCN(C)C)C(C)c1ccccn1` (stereo not given) the z-score was -6.19 (active).
In the case of `O=C(CNC(=O)c1ccco1)OCC(=O)c1ccccc1`, the z-score is reported as 4.35 (inactive).
For `COc1cc(/C=N/NC(=S)Nc2cccc(Cl)c2C)ccc1OCC(=O)N1CC(C)OC(C)C1` (stereo not given), the z-score was -3.25 (active).
In the case of `Cc1nc2ccc(NC(=O)c3cc(S(=O)(=O)N4CCOCC4)ccc3C)cc2s1`, the z-score is reported as -3 (active).
For `O=C(Nc1ccc(S(=O)(=O)N2CCCCC2)cc1)c1ccncc1`, the z-score was -3.68 (active).
In the case of `Fc1ccc(-c2nnc3ccc(N4CCc5ccccc5C4)nn23)cc1`, the z-score is reported as -3.5 (active).
For `Cn1c(-c2ccc3c(c2)OCO3)cc(=O)c2ccccc21`, the z-score was -0.67 (inactive).
In the case of `CCCc1nc2ccc(NC(C)=O)cc2c(=O)n1Cc1ccc(Cl)cc1`, the z-score is reported as 3.64 (inactive).
In the case of `CS(=O)c1nc(-c2ccc(Br)cc2)cc(-c2ccccc2)c1C#N` (stereo not given), the z-score is reported as -4.24 (active).
For `CCOC(=O)Cn1c(=O)c(-c2cc(Br)ccc2N)nc2ccccc21`, the z-score was 6.82 (inactive).
With `C1=C(c2ccccc2)Nc2nnnn2C1` the z-score was 3.1 (inactive).
With `O=C(C1CC1)N1CCC(c2nc(-c3ccc(S(=O)(=O)NCC4CCCO4)cc3)no2)CC1` (stereo not given) the z-score was -7.53 (active).
With `COc1ccc2c(n1)Sc1nc3ccccc3nc1N2` the z-score was 9.57 (inactive).
With `N#CC(C#N)=C1C=C2C=C(N3CCCCC3)CCC2CC1` (stereo not given) the z-score was 18.2 (inactive).
With `Nc1nnc(-c2cc3c(ccc4ccccc43)oc2=O)s1` the z-score was 8.81 (inactive).
With `CCCCCc1cc(=O)oc2c(C(CCN3CCCC(C)C3)c3ccc(OC)cc3)c(OC)cc(OC)c12` (stereo not given) the z-score was -3.09 (active).
For `CC1CC(C)CN(C(=O)c2cccc3c2-c2ccccc2C3=O)C1` (stereo not given), the z-score was 3.97 (inactive).
For `N#Cc1ccc(-c2ccccc2)nc1SCC(=O)c1cccc(Cl)c1`, the z-score was 4.3 (inactive).
For `COC(=O)C1=C(N)n2c(s/c(=C\c3cccnc3)c2=O)=C(C(=O)OC)C1c1cccnc1` (stereo not given), the z-score was 3.21 (inactive).
For `CC1CCCCC1NC(=O)COC(=O)c1c2c(nc3ccccc13)/C(=C/c1ccco1)CC2` (stereo not given), the z-score was 7.1 (inactive).
With `Cc1cc(F)c(F)c(C(=O)N2CCOCC2)c1` the z-score was 1.59 (inactive).
With `CC[n+]1c(/C=C/C=C/N(C(C)=O)c2ccccc2)sc2cc(OC)ccc21` the z-score was 17.2 (inactive).
For `CCO[C@@H]1OC(C(=O)Nc2ccccc2)=C[C@H](c2ccc(C(F)(F)F)cc2)[C@H]1CCCO`, the z-score was -3.04 (active).
For `COc1ccc(NC(=O)CCN2CCCC(C)C2)cc1` (stereo not given), the z-score was 1 (inactive).
For `CCC(C(=O)OCC(=O)Nc1cccc(S(=O)(=O)NC2=NCCCCC2)c1)c1ccccc1` (stereo not given), the z-score was 3.98 (inactive).
With `COc1ccc(CN(CC2CCC(C(=O)O)CC2)C(=S)Nc2cccc(C)c2)cc1` (stereo not given) the z-score was 3.65 (inactive).
For `COc1cc(OC)cc(C(=O)Nc2cccc(C(C)=O)c2)c1`, the z-score was 3.53 (inactive).
For `Cc1ccc(C(=O)NCCn2c(N)c(C#N)c3nc4ccccc4nc32)cc1`, the z-score was 4.08 (inactive).
In the case of `COc1ccc(-c2cc(C(F)(F)F)nc(SCC(=O)NCCN3CCOCC3)n2)cc1OC`, the z-score is reported as 0.28 (inactive).
With `Cn1c(/C(C#N)=C/c2ccc(-c3ccc(S(N)(=O)=O)cc3)o2)nc2ccccc21` the z-score was 4.53 (inactive).
In the case of `Clc1ccccc1CN(Cc1ccccc1)C(c1cccs1)c1nnnn1C1CCCC1` (stereo not given), the z-score is reported as -6.23 (active).
With `Cc1cc(Cl)cc(C)c1OCCCCn1ccnc1` the z-score was -4.53 (active).
In the case of `CCOC(=O)c1ccc(Nc2ccc(-c3ccc(OC)c(OC)c3)nn2)cc1`, the z-score is reported as -3.46 (active).
For `CN1/C(=C/C=C(C#N)C#N)C=Cc2ccccc21`, the z-score was 5.52 (inactive).
For `Cc1ccc(/C(N)=N/OC(=O)c2ccc(F)cc2)cc1`, the z-score was -4.16 (active).
With `Cc1sc2nc(C3CC3)nc(NCCNS(=O)(=O)c3ccccc3)c2c1C` the z-score was -0.22 (inactive).
With `CCc1ccc2[nH]c(=O)c(CN(Cc3ccc4c(c3)OCO4)Cc3nnnn3C3CCCC3)cc2c1` the z-score was -5.41 (active).
For `O=C(Nc1ccccc1)c1ccccc1NS(=O)(=O)c1ccc(Cl)s1`, the z-score was -3.51 (active).
For `CCc1ccc(C(O)(c2ccccc2OC)C(CN2CCOCC2)c2ccccc2)cc1` (stereo not given), the z-score was -3.08 (active).
With `FC(F)(F)c1cccc(N2CCN(Cc3cccnc3)CC2)c1` the z-score was -4.71 (active).
In the case of `CC(C)(C)C(=O)c1sc2nc(-c3cccs3)cc(C(F)(F)F)c2c1N`, the z-score is reported as 13.8 (inactive).
In the case of `CCOC(=O)C1=C(C)NC(=O)CC1c1cc2c(cc1[N+](=O)[O-])OCO2` (stereo not given), the z-score is reported as 3.01 (inactive).
For `CCn1c(SCC(=O)N2CCCC2)nnc1-c1ccc(N)cc1`, the z-score was 1.98 (inactive).
With `CC(C)(C)C(=O)/C=c1\s/c(=C\c2ccc(-c3ccc([N+](=O)[O-])cc3)o2)c(=O)n1CC(=O)NC(N)=O` the z-score was 17.1 (inactive).
With `c1cncc(-c2nc(NCc3ccco3)c3ccccc3n2)c1` the z-score was -3.11 (active).
With `COc1cccc(CN2CCN(C3CCN(c4cccc(C)c4C)CC3)CC2CCO)c1` (stereo not given) the z-score was -8.37 (active).
For `COc1ccc(/C=C(\C#N)C(=O)OCC(=O)Nc2c(C)cccc2C(C)C)cc1`, the z-score was 3.36 (inactive).
In the case of `CCOc1ccc(-c2nnn(CC(=O)c3ccc4c(c3)OCCO4)n2)cc1`, the z-score is reported as -0.23 (inactive).
With `Cc1[nH]ccc(=O)c1OCc1c(Cl)cccc1Cl` the z-score was -6.12 (active).
In the case of `CCC(=O)OCC(=O)c1c(N)n(Cc2ccccc2)c(=O)n(C)c1=O`, the z-score is reported as 3.29 (inactive).
For `CCCCN(CC)CCNC(=O)c1cc2c(C)nc3ccccc3c2o1`, the z-score was 0.65 (inactive).
In the case of `CC(=O)Nc1ccc(N=Cc2c(O)c(C(=O)Nc3ccccc3)cc3ccccc23)cc1`, the z-score is reported as 3.59 (inactive).
With `COC(CNC(=O)c1ccc(Cn2c(=S)[nH]c3cc4c(cc3c2=O)OCO4)cc1)OC` the z-score was 3.48 (inactive).
In the case of `Cc1cccc(N2CCCn3c2nc2c3c(=O)n(CCN3CCOCC3)c(=O)n2C)c1`, the z-score is reported as -3.6 (active).
For `COc1cccc(/C=N/NC(=O)c2c(C)nc3ccc(Br)cn23)c1O`, the z-score was -4.47 (active).
For `COc1cc(N2CCCC2)c(OC)cc1/C=C(/C#N)c1cccc(F)c1`, the z-score was 3.95 (inactive).
In the case of `COc1ccccc1-c1c(C)c(C)nc(N)c1C#N`, the z-score is reported as -0.95 (inactive).
With `CC1Cn2c(nnc2C23CC4CC(CC(C4)C2)C3)S1` (stereo not given) the z-score was -3.06 (active).
For `CN(C)/C=C1/Nc2ccccc2C1=O`, the z-score was 4.71 (inactive).
For `Nc1c(C(=O)c2ccccc2)sc2nsc(SCCN3CCCC3)c12`, the z-score was 6.03 (inactive).
For `CC(C)N=c1scc(-c2ccco2)n1/N=C/c1ccc(O)c(O)c1`, the z-score was -5.1 (active).
In the case of `CC(C)CCn1nc(C(=O)Nc2nc3c(s2)CCCC3)c2ccccc2c1=O`, the z-score is reported as -3.57 (active).
With `N#C/C(=C/c1ccc(N2CCOCC2)o1)C(=O)Nc1ccccc1` the z-score was 4.15 (inactive).
For `Cc1cccc(N2CCN(C(c3ccccc3)c3nnnn3CC3CCCO3)CC2)c1C` (stereo not given), the z-score was -3.05 (active).
With `CN(CCC#N)C(=O)COC(=O)c1ccc(Cl)c(S(N)(=O)=O)c1` the z-score was -5.92 (active).
For `O=C(NCc1cccnc1)c1ccc(CN2CCc3ccccc3C2)cc1`, the z-score was 0.66 (inactive).
With `CCCOc1cc(N(CC)CC)ccc1/C=C(/C#N)c1nc2ccc(C)cc2[nH]1` the z-score was 15.5 (inactive).
With `CC1(C)Cc2c(ccc3ccccc23)C(c2cc3ccccc3oc2=O)=N1` the z-score was 4.19 (inactive).
In the case of `CCOC(=O)C1C(=O)CC(C)(O)C(C(=O)OCC)C1c1ccccc1` (stereo not given), the z-score is reported as 0.91 (inactive).
With `CC(C)(C)c1nc2ccccc2c2nnc(SCC(=O)NCc3ccco3)n12` the z-score was 1.35 (inactive).
In the case of `O=C1N/C(=N/Nc2ccccc2)S/C1=C\c1ccccc1`, the z-score is reported as 3.19 (inactive).
With `Cc1nn(C)c(C)c1CNC(=O)c1nn2c(c1Cl)NC(c1cccs1)CC2C(F)(F)F` (stereo not given) the z-score was -4.07 (active).
With `Cc1cc(-c2cccs2)c2c(N)c(C(=O)c3ccc4c(c3)OCO4)sc2n1` the z-score was 4.7 (inactive).
In the case of `C=CCSc1nnc(NC(=O)c2cccc(S(=O)(=O)N3CCOCC3)c2)s1`, the z-score is reported as 3.22 (inactive).
In the case of `CCS(=O)(=O)c1ccc2oc(SCC(=O)NC3CCCC(C)C3C)nc2c1` (stereo not given), the z-score is reported as 4.28 (inactive).
In the case of `CC(C)C1S/C(=N/N=C/c2ccco2)NC1=O` (stereo not given), the z-score is reported as 3.25 (inactive).
For `Cc1cc(Nc2nn(C)c(N)c2C#N)ccc1F`, the z-score was 6.01 (inactive).
For `CCOC(=O)N1CCN(/C=C(\C#N)c2nc3ccccc3s2)CC1`, the z-score was 3.47 (inactive).
With `Clc1ccc(CSc2nnc(/C=C/c3ccccc3)o2)cc1` the z-score was -4.41 (active).
